Sampled rows, rich in hits. Any-hit rate of the full collection: about 4.5%.
ssDAF12 agonist: activates DAF-12 receptor from parasite S. stercoralis. hit rate 1% among 370,000. activation, % at 6.8 µM. AID 652126. HEK293 ssDAF-12/GRIP1 lit1-tk-luc reporter, luminescence; % of 3 µM dafachronic acid response;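 active = activation above the mean over all tested compounds plus 3 SD, cut at about 0.9% in these data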;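 also: 0% = DMSO-only wells and 100% = 3 µM delta7-dafachronic acid wells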
FXN GAA850 act: frataxin GAA850 promoter activation. HEK293 lucGAA850 FXN promoter luciferase reporter, 24 h; percent of 10 µM SAHA response. activation, % at 6 µM. hit rate 0.56% among 360,000;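 active = activation above the average of all compounds screened plus 3 SD, cutoff fixed separately per campaign, cut at about 7.5% in these data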;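 also: 0% = DMSO wells and 100% = 10 µM SAHA wells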
DAX1 inh-1: inhibitors of DAX1 repression of SF-1 activated StAR promoter | HEK293T StAR-luciferase reporter, SF-1/DAX-1 repression relief | AID 652010 | hit rate 1.1% among 370,000 | inhibition, % at 6.8 µM;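 active = inhibition above the mean over all tested compounds plus 3 SD, cut at about 3.6% in these data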;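 also: 0% = DAX-1 cells with DMSO and 100% = cells lacking DAX-1 with DMSO; higher inhibition means more luminescence from relief of DAX-1 repression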
hcDAF-12 act: activators of H. contortus DAF-12 nuclear receptor; HEK293 hcDAF-12 lit1-tk-luc reporter, luminescence; 0% DMSO, 100% Δ7-dafachronic acid; activation, % at 6.8 µM; hit rate 1.4% among 370,000; AID 652067;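 active = activation above the mean of all tested compounds plus 3 SD, cut at about 5.5% in these data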;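 also: 100% = response to 3 µM Δ7-dafachronic acid high control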
DAX1 inh-2: NR0B1 (DAX1) inhibition; HEK293 Gal4-DAX1 luciferase reporter, luminescence; inhibition, % at 6.75 µM; hit rate 0.99% among 340,000;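 active = inhibition above the mean over all tested compounds plus 3 SD, cut at about 4.2% in these data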;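 also: 0% = DAX1-transfected cells with DMSO and 100% = empty-vector control cells with DMSO; inhibition shows as a rise in luminescence from relieved DAX1 repression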
Target sequence (P51843 207-470 limits assumed): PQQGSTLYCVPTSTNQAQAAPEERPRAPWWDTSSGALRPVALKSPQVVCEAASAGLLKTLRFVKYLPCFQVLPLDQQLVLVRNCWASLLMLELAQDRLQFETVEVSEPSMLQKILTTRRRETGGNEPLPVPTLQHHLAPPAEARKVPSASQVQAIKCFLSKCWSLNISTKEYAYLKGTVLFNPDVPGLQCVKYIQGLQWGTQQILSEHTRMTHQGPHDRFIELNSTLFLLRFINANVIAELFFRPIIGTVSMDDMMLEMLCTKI
hgDAF12 agonist: agonists of H. glycines DAF-12 nuclear receptor; HEK293 GAL4-hgDAF12 UAS-luciferase reporter, agonist luminescence; normalized to butyrate control; AID 687014; activation, % at 6.8 µM; hit rate 1.8% among 370,000;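 active = activation above a cutoff set at the mean of all screened compounds plus 3 SD, cut at about 10% in these data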;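 also: 0% = DMSO wells and 100% = sodium butyrate wells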
An asterisk follows results filed as active; ! = not confirmed by another sample.

For N/C(=N\OC(=O)CCC1CCCC1)c1ccccc1 the results were ssDAF12 agonist -0.7, FXN GAA850 act 3.4, DAX1 inh-1 0.0, hcDAF-12 act -1.1, DAX1 inh-2 -0.7 and hgDAF12 agonist -1.0.
For O=C1/C(=C\c2ccccc2)CCc2c1[nH]c1ccccc21 the results were ssDAF12 agonist 0.4, FXN GAA850 act -2.6, DAX1 inh-1 -0.9, hcDAF-12 act 5.6, DAX1 inh-2 -1.4 and hgDAF12 agonist 13.1*.
For CSc1ccc(CN2C(=O)NC3(CCCCC3)C2=O)cc1 the results were ssDAF12 agonist -1.1, FXN GAA850 act 0.2, DAX1 inh-1 -0.3, hcDAF-12 act -1.9, DAX1 inh-2 6.8* and hgDAF12 agonist -2.3.
For O=S1(=O)c2ccc(N3CCSCC3)cc2Oc2ccccc2CN1Cc1cn(Cc2ccc(F)cc2)nn1 the results were ssDAF12 agonist -0.9, DAX1 inh-1 -1.1, hcDAF-12 act -1.2 and hgDAF12 agonist -3.2.
`O=C(Nc1ccc2[nH]ncc2c1)c1ccccc1Cl` gave ssDAF12 agonist -1.0, FXN GAA850 act 1.9, DAX1 inh-1 1.2, hcDAF-12 act 1.0, DAX1 inh-2 -1.4 and hgDAF12 agonist 13.2*.
For COC(=O)[C@]12C[C@H](CC(=O)N3CCC(c4ccccc4)CC3)C(=O)N(CCc3ccc(OC)c(OC)c3)C1=C[C@H](C(C)C)O[C@@H]2C1CC1 the results were ssDAF12 agonist -1.4, DAX1 inh-1 -1.5, hcDAF-12 act 0.0 and hgDAF12 agonist -5.3.
`CCOc1ccc2nc(SCc3ccccc3C#N)sc2c1` gave ssDAF12 agonist -1.1, FXN GAA850 act 4.2, DAX1 inh-1 1.2, hcDAF-12 act 0.8, DAX1 inh-2 2.6 and hgDAF12 agonist 10.6*.
COc1cccc(C(=O)CSc2nccn2C)c1 was read as ssDAF12 agonist -0.2, FXN GAA850 act 4.0, DAX1 inh-1 0.3, hcDAF-12 act 1.1, DAX1 inh-2 3.5 and hgDAF12 agonist 3.1.
`CC1(C)CC(=O)C=C(Nc2ccccc2NC(=O)c2cc(F)ccc2F)C1` gave ssDAF12 agonist -1.4, DAX1 inh-1 -1.5, hcDAF-12 act -0.2 and hgDAF12 agonist -1.1.
`O=C(O)CN1C(=O)/C(=C2\SC(=S)N(C(Cc3ccccc3)C(=O)O)C2=O)c2ccccc21` (stereo unspecified) gave ssDAF12 agonist 1.2*, FXN GAA850 act -0.2, DAX1 inh-1 0.2, hcDAF-12 act 6.4*, DAX1 inh-2 0.4 and hgDAF12 agonist 1.3.
COC(=O)[C@H]1C[C@@]2(N3CCCCC3)c3ccccc3N(C(=O)OC(C)(C)C)[C@H]2N1C(=O)OC(C)(C)C was read as ssDAF12 agonist -1.2, DAX1 inh-1 -0.7, hcDAF-12 act -0.6 and hgDAF12 agonist -2.1.
For Cc1ccc(OCC(=O)Nc2ccc(C(=O)Nc3ccccc3C(=O)O)cc2)cc1C the results were ssDAF12 agonist -0.2, FXN GAA850 act 1.6, DAX1 inh-1 1.6, hcDAF-12 act 0.3, DAX1 inh-2 -1.2 and hgDAF12 agonist 10.7*.
Screening CCC(=O)N1N=C(c2ccc(Cl)cc2)CC1c1ccco1 (stereo unspecified) returned ssDAF12 agonist -1.8, FXN GAA850 act 3.0, DAX1 inh-1 -0.1, hcDAF-12 act -1.2, DAX1 inh-2 5.8* and hgDAF12 agonist 0.8.
For Cc1ccc(NC(=O)NCc2nc3ccccc3n2C)cc1 the results were ssDAF12 agonist -0.3, FXN GAA850 act 0.8, DAX1 inh-1 0.1, hcDAF-12 act 1.3, DAX1 inh-2 0.8 and hgDAF12 agonist 1.0.
`COc1ccc2c(c1)CC/C(=C/c1cc(OC)c(OC)c(OC)c1)C2=O` gave ssDAF12 agonist -2.3, FXN GAA850 act 1.3, DAX1 inh-1 -0.5, hcDAF-12 act -3.7, DAX1 inh-2 -3.4 and hgDAF12 agonist 0.0.
Cc1ccc(F)cc1C(=O)N1CCCC(c2nc(-c3cccs3)no2)C1 (stereo unspecified) was read as ssDAF12 agonist -1.2, DAX1 inh-1 0.0, hcDAF-12 act -2.3 and hgDAF12 agonist 6.4.
CCOc1ccc(-n2c(SCC(=O)c3ccccc3Cl)nnc2-c2ccncc2)cc1 was read as ssDAF12 agonist -0.9, DAX1 inh-1 -0.9, hcDAF-12 act -0.2 and hgDAF12 agonist 1.1.
`CCOC(=O)c1cccc(NC(=O)c2cc3ccccc3o2)c1` gave ssDAF12 agonist -1.0, FXN GAA850 act 6.4, DAX1 inh-1 1.5, hcDAF-12 act 1.5, DAX1 inh-2 -2.6 and hgDAF12 agonist 11.0*.
Screening C/C(=N\NC(=O)c1ccccc1F)c1ccc2c(c1)Nc1ccccc1S2 returned ssDAF12 agonist -1.4, FXN GAA850 act 5.9, DAX1 inh-1 1.2, hcDAF-12 act -0.1, DAX1 inh-2 0.0 and hgDAF12 agonist 10.7*.
CCN1CCN(c2ccc(NC(=O)c3ccc(Br)o3)cc2)CC1 was read as ssDAF12 agonist 1.1*, FXN GAA850 act 4.3, DAX1 inh-1 3.7*, hcDAF-12 act 3.4, DAX1 inh-2 1.4 and hgDAF12 agonist 10.8*.
For CC1CCc2sc(C(=O)NC3CCCCC3)cc2C1 (stereo unspecified) the results were ssDAF12 agonist -1.0, FXN GAA850 act 5.4, DAX1 inh-1 2.2, hcDAF-12 act 3.5, DAX1 inh-2 4.0 and hgDAF12 agonist 12.1*.
Screening Cc1ccc(NC(=O)C2CCCN(c3nnc(-n4cccc4)s3)C2)cc1C (stereo unspecified) returned ssDAF12 agonist -0.5, DAX1 inh-1 0.0, hcDAF-12 act 0.3 and hgDAF12 agonist 1.1.
`N#Cc1c(NC(=O)c2cccnc2)sc2c1CCC2` gave ssDAF12 agonist -0.8, FXN GAA850 act -1.2, DAX1 inh-1 -0.5, hcDAF-12 act 0.3, DAX1 inh-2 -0.9 and hgDAF12 agonist 5.5.
For C(=N\c1nc2ccccc2n1CCN1CCCCC1)/c1cccs1 the results were ssDAF12 agonist -0.1, FXN GAA850 act 2.7, DAX1 inh-1 0.4, hcDAF-12 act 3.1, DAX1 inh-2 1.0 and hgDAF12 agonist -1.0.
Screening COP(=O)(O)CCOCCC(CC(C)C)NC(=O)OCc1ccccc1 (stereo unspecified) returned ssDAF12 agonist -0.2, DAX1 inh-1 -0.6, hcDAF-12 act -0.8 and hgDAF12 agonist 0.6.
Screening CN(C)S(=O)(=O)c1cccc(C(=O)N2CCN(C(=O)C3CCCO3)CC2)c1 (stereo unspecified) returned ssDAF12 agonist -0.6, FXN GAA850 act 0.0, DAX1 inh-1 3.8*, hcDAF-12 act -0.3, DAX1 inh-2 1.6 and hgDAF12 agonist -0.8.
O=c1oc2ccccc2cc1-c1nc(-c2cccs2)cs1 was read as ssDAF12 agonist 0.9*, FXN GAA850 act 4.1, DAX1 inh-1 1.0, hcDAF-12 act 6.1*, DAX1 inh-2 1.8 and hgDAF12 agonist 3.6.
Screening Cc1ccc2cc(COC(=O)c3cccc([N+](=O)[O-])c3)c(=O)[nH]c2c1 returned ssDAF12 agonist 0.0, FXN GAA850 act 1.0, DAX1 inh-1 0.5, hcDAF-12 act 1.1, DAX1 inh-2 4.5* and hgDAF12 agonist -1.0.

Assay outcomes from PubChem.
